# Laboratory results from PubChem BioAssay (NCATS).
# Results filed as inconclusive are left out. Activity calls are given as the source filed them. Calls follow the shape of the dose curve; as a rule, active = well fitted curve in the direction sought with a large enough effect; inconclusive = small, poorly fitted or top-dose-only effect, or another doubt; inactive = no such curve, though single readings can be large; an effect the other way counts as inactive or inconclusive.
# How the values were obtained:
# [1] = Quantitative High-Throughput drug screen in 47 multiple myeloma cell lines against the NCATS MIPE library collection: KHM11_PLB cell viability assay (AID 1918962); conditions: KHM11 myeloma cell viability, CellTiter-Glo ATP luminescence, 48 h; series mostly up to 45.8 µM; also: nearly all actives have a fitted effect of over 35% in size
# Method in brief: (§1)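 CellTiter-Glo luminescence (ATP) after 48 h compound exposure, 37C/5% CO2; 500 cells/well; MIPE 4.0 approved/investigational drugs pinned in; DMSO = 100%, media only = 0% viability.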
# [2] = Quantitative High-Throughput drug screen in 47 multiple myeloma cell lines against the NCATS MIPE library collection: JIM3_ECACC cell viability assay (AID 1918963; also: nearly all actives have a fitted effect of over 35% in size); conditions: JIM3 myeloma viability, CellTiter-Glo ATP, 48 h; series mostly up to 45.8 µM
# Method in brief: as §1
# [3] = Quantitative High-Throughput drug screen in 47 multiple myeloma cell lines against the NCATS MIPE library collection: INA6_PLB cell viability assay (AID 1918965; also: nearly all actives have a fitted effect of over 55% in size); conditions: INA6 myeloma viability, CellTiter-Glo ATP luminescence, 48 h; series mostly up to 45.8 µM
# Method in brief: (§2)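 Myeloma cells (500 per well) were exposed to MIPE 4.0 compounds by pin transfer and incubated 48 hours at 37C, 5% CO2. Viability was read as ATP by CellTiter-Glo luminescence, normalised to DMSO (100%) and media-only (0%) wells.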
# [4] = Quantitative High-Throughput drug screen in 47 multiple myeloma cell lines against the NCATS MIPE library collection: Karpas25_ECACC cell viability assay (AID 1918968; also: nearly all actives have a fitted effect of over 35% in size); conditions: Karpas25 myeloma viability, CellTiter-Glo ATP, 48 h; series mostly up to 45.8 µM
# Method in brief: (§3)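 Myeloma cell lines, 500 cells per well, exposed to MIPE 4.0 library compounds for 48 h at 37C, 5% CO2. Viability from ATP by CellTiter-Glo luminescence; normalised to DMSO (100%) and media-only (0%) wells.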
# [5] = Quantitative High-Throughput drug screen in 47 multiple myeloma cell lines against the NCATS MIPE library collection: KMS12BM_JCRB cell viability assay (AID 1918971); conditions: KMS12BM myeloma viability, CellTiter-Glo ATP, 48 h; series mostly up to 45.8 µM; also: nearly all actives have a fitted effect of over 35% in size
# Method in brief: (§4)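 Viability readout: CellTiter-Glo luminescence following 5 min room-temperature incubation with reagent. Prior exposure: 48 h, 37C, humidified 5% CO2, 500 cells per well.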
# [6] = Quantitative High-Throughput drug screen in 47 multiple myeloma cell lines against the NCATS MIPE library collection: KMS12PE_JCRB cell viability assay (AID 1918972); conditions: KMS12PE myeloma viability, CellTiter-Glo ATP, 48 h; series mostly up to 45.8 µM; also: nearly all actives have a fitted effect of over 30% in size
# Method in brief: as §2
# [7] = Quantitative High-Throughput drug screen in 47 multiple myeloma cell lines against the NCATS MIPE library collection: KMS20_JCRB cell viability assay (AID 1918973); conditions: CellTiter-Glo ATP, 48 h; series mostly up to 45.8 µM; also: nearly all actives have a fitted effect of over 45% in size
# Method in brief: as §3
# [8] = Quantitative High-Throughput drug screen in 47 multiple myeloma cell lines against the NCATS MIPE library collection: KMS26_JCRB cell viability assay (AID 1918975); conditions: KMS26 myeloma cells viability, CellTiter-Glo ATP, 48 h; series mostly up to 45.8 µM; also: nearly all actives have a fitted effect of over 45% in size
# Method in brief: as §4
# [9] = Quantitative High-Throughput drug screen in 47 multiple myeloma cell lines against the NCATS MIPE library collection: MOLP8_DSMZ cell viability assay (AID 1918977); conditions: MOLP8 myeloma viability, CellTiter-Glo ATP luminescence, 48 h; series mostly up to 45.8 µM; also: nearly all actives have a fitted effect of over 45% in size
# Method in brief: (§5)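 Myeloma cells (500/well) treated with MIPE 4.0 compounds for 48 h at 37 °C, 5% CO2. Viability read as ATP via CellTiter-Glo luminescence after 5 min at RT; DMSO-only wells = 100%, media-only = 0% viability.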
# [10] = Quantitative High-Throughput drug screen in 47 multiple myeloma cell lines against the NCATS MIPE library collection: NCIH929_DSMZ cell viability assay (AID 1918978); conditions: NCI-H929 myeloma viability, CellTiter-Glo ATP, 48 h; series mostly up to 45.8 µM; also: nearly all actives have a fitted effect of over 35% in size
# Method in brief: as §5
# [11] = Quantitative High-Throughput drug screen in 47 multiple myeloma cell lines against the NCATS MIPE library collection: OCIMY1_PLB cell viability assay (AID 1918979); conditions: OCI-MY1 myeloma viability, CellTiter-Glo ATP, 48 h; series mostly up to 45.8 µM; also: nearly all actives have a fitted effect of over 35% in size
# Method in brief: as §5
# [12] = Quantitative High-Throughput drug screen in 47 multiple myeloma cell lines against the NCATS MIPE library collection: MM1S_ATCC cell viability assay (AID 1918980); conditions: MM1S myeloma viability, CellTiter-Glo ATP luminescence, 48 h; series mostly up to 45.8 µM; also: nearly all actives have a fitted effect of over 45% in size
# Method in brief: as §5
# [13] = Quantitative High-Throughput drug screen in 47 multiple myeloma cell lines against the NCATS MIPE library collection: MM1R_ATCC cell viability assay (AID 1918981); conditions: MM1R multiple myeloma cells, CellTiter-Glo viability, 48 h; series mostly up to 45.8 µM; also: nearly all actives have a fitted effect of over 35% in size
# Method in brief: as §5
# [14] = Quantitative High-Throughput drug screen in 47 multiple myeloma cell lines against the NCATS MIPE library collection: JIM1_ECACC cell viability assay (AID 1918964); conditions: JIM1 myeloma viability, CellTiter-Glo ATP luminescence, 48 h; series mostly up to 45.8 µM
# Method in brief: as §3
# [15] = Quantitative High-Throughput drug screen in 47 multiple myeloma cell lines against the NCATS MIPE library collection: JJN3_DSMZ cell viability assay (AID 1918966; also: nearly all actives have a fitted effect of over 50% in size); conditions: JJN3 myeloma cells viability, CellTiter-Glo ATP, 48 h; series mostly up to 45.8 µM
# Method in brief: as §3
# [16] = Quantitative High-Throughput drug screen in 47 multiple myeloma cell lines against the NCATS MIPE library collection: H1112_PLB cell viability assay (AID 1918967; also: nearly all actives have a fitted effect of over 30% in size); conditions: H1112 myeloma cells viability, ATP luminescence, 48 h; series mostly up to 45.8 µM
# Method in brief: as §3
# [17] = Quantitative High-Throughput drug screen in 47 multiple myeloma cell lines against the NCATS MIPE library collection: KMS27_JCRB cell viability assay (AID 1918970); conditions: KMS27 myeloma cells, CellTiter-Glo ATP viability, 48 h; series mostly up to 45.8 µM; also: nearly all actives have a fitted effect of over 30% in size
# Method in brief: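 Each line is seeded at 500 cells per well and treated with library compounds for 48 hours under 37 °C, 5% CO2. CellTiter-Glo is then added for 5 min at room temperature before median relative luminescence is recorded.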
# [18] = Quantitative High-Throughput drug screen in 47 multiple myeloma cell lines against the NCATS MIPE library collection: KMS21BM_JCRB cell viability assay (AID 1918974); conditions: ATP luminescence, 48 h; viability: at 45.8 µM (top of the series) unless noted
# Method in brief: as §3
# [19] = Quantitative High-Throughput drug screen in 47 multiple myeloma cell lines against the NCATS MIPE library collection: LP1_DSMZ cell viability assay (AID 1918982); conditions: LP1 myeloma viability, CellTiter-Glo ATP luminescence, 48 h; series mostly up to 45.8 µM; also: nearly all actives have a fitted effect of over 35% in size
# Method in brief: as §5
# [20] = Quantitative High-Throughput drug screen in 47 multiple myeloma cell lines against the NCATS MIPE library collection: MMM1_PLB cell viability assay (AID 1918976); conditions: MMM1 myeloma cells viability, CellTiter-Glo, 48 h; series mostly up to 45.8 µM; also: nearly all actives have a fitted effect of over 35% in size
# Method in brief: as §5
# Potency is read from the fitted curve at half-maximal effect.
Structure (SMILES),Potency [1],Potency [2],Potency [3],Potency [4],Potency [5],Potency [6],Potency [7],Potency [8],Potency [9],Potency [10],Potency [11],Potency [12],Potency [13],Potency [14],Potency [15],Potency [16],Potency [17],Potency [18],Potency [19],Potency [20]
CCn1nnc2c(N3CCOCC3)nc(-c3ccc(NC(=O)Nc4ccc(C(=O)N5CCN(C)CC5)cc4)cc3)nc21,5.9 nM (active),23.5 nM (active),5.3 nM (active),8.3 nM (active),5.9 nM (active),46.9 nM (active),23.5 nM (active),41.8 nM (active),3.7 nM (active),6.6 nM (active),5260 nM (active),33.2 nM (active),46.9 nM (active),–,–,–,–,–,–,–
Nc1ncnc2c1c(-c1cnc3[nH]ccc3c1)nn2C1CCCC1,–,4690 nM (active),209 nM (active),209 nM (active),743 nM (active),935 nM (active),83.3 nM (active),10500 nM (active),105 nM (active),235 nM (active),1870 nM (active),–,2090 nM (active),526 nM (active),2350 nM (active),6620 nM (active),209 nM (active),1050 nM (active),148 nM (active),–
COCCn1c2c([n+](Cc3cnccn3)c1C)C(=O)c1ccccc1C2=O,29.6 nM (active),26.4 nM (active),–,–,41.8 nM (active),–,23.5 nM (active),14.8 nM (active),23.5 nM (active),–,26.4 nM (active),3.7 nM (active),4.2 nM (active),–,–,52.6 nM (active),–,–,13.2 nM (active),16.6 nM (active)
Cc1cnc(-c2cnc(NCCNc3ccc(C#N)cn3)nc2-c2ccc(Cl)cc2Cl)[nH]1,16600 nM (active),–,–,5900 nM (active),–,–,–,–,–,10500 nM (active),–,–,–,inactive,–,–,inactive,–,–,–
CC[C@@H]1C(=O)N(C)c2cnc(Nc3ccc(C(=O)NC4CCC(N5CCN(CC6CC6)CC5)CC4)cc3OC)nc2N1C(C)C (stereo partly drawn),8330 nM (active),41.8 nM (active),187 nM (active),5260 nM (active),74.3 nM (active),2960 nM (active),4180 nM (active),5260 nM (active),3720 nM (active),–,264 nM (active),1320 nM (active),1870 nM (active),–,–,–,–,935 nM (active),–,7430 nM (active)
CC1(C)CCC(c2ccc(Cl)cc2)=C(CN2CCN(c3ccc(C(=O)NS(=O)(=O)c4ccc(N[C@H](CCN5CCOCC5)CSc5ccccc5)c(S(=O)(=O)C(F)(F)F)c4)cc3)CC2)C1,6620 nM (active),–,–,833 nM (active),332 nM (active),10.5 nM (active),–,105 nM (active),–,13200 nM (active),7430 nM (active),332 nM (active),187 nM (active),–,–,83.3 nM (active),14.8 nM (active),–,–,93.5 nM (active)
Clc1cccc(-n2nnnc2NCc2ccccc2Oc2ccccn2)c1Cl,inactive,inactive,–,–,–,–,–,–,–,inactive,inactive,inactive,inactive,–,–,inactive,–,–,–,–
COc1cc(C(=O)N2CCC(N3CCN(C)CC3)CC2)ccc1Nc1ncc2c(n1)N(C)c1ccccc1C(=O)N2C,7430 nM (active),14800 nM (active),935 nM (active),11800 nM (active),–,1660 nM (active),13200 nM (active),1660 nM (active),2090 nM (active),–,7430 nM (active),6620 nM (active),6620 nM (active),–,–,–,–,–,–,1660 nM (active)
C[C@]1(CO)CN(c2cc(C(=O)Nc3ccc4c(c3)-c3c(c(C(N)=O)nn3-c3ccc(F)cc3)CC4)c(Cl)cn2)C[C@@]1(C)CO,4180 nM (active),–,2640 nM (active),14800 nM (active),16600 nM (active),–,5260 nM (active),–,–,9350 nM (active),inactive,–,8330 nM (active),11800 nM (active),–,11800 nM (active),5.3 nM (active),5260 nM (active),–,14800 nM (active)
COC(=O)Nc1nc2ccc(C(=O)c3ccc(F)cc3)cc2[nH]1,264 nM (active),590 nM (active),418 nM (active),–,833 nM (active),–,–,5260 nM (active),418 nM (active),743 nM (active),662 nM (active),–,833 nM (active),–,–,–,–,296 nM (active),–,11800 nM (active)
C=CCn1c(=O)c2cnc(Nc3ccc(N4CCN(C)CC4)cc3)nc2n1-c1cccc(C(C)(C)O)n1,833 nM (active),590 nM (active),526 nM (active),332 nM (active),526 nM (active),118 nM (active),8330 nM (active),–,–,7430 nM (active),–,–,166 nM (active),–,–,469 nM (active),–,9350 nM (active),–,inactive
CN(C)c1nc(Cc2ccc(NC(=O)c3ccc4ccccc4c3)cc2)nc(Cl)c1CC(=O)O,inactive,inactive,inactive,inactive,inactive,16600 nM (active),inactive,inactive,inactive,inactive,–,2960 nM (active),inactive,–,–,inactive,52.6 nM (active),–,inactive,–
